# Measurements reported in PubChem BioAssay (NCI).
# Where “and” joins values, the source holds several entries; their conditions need not be identical. Equal entries are not always repeated. About 83,000 compounds went through this panel and 20% of them were active in at least one assay; those are over-represented in the sample as a whole.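 Plates (96-well) were seeded with cells, treated with compound at one concentration, and incubated for 48 hours before percent growth was determined.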 Calls of active or inactive are those of the source. The calls were made as follows: active = growth percent below 10; inactive = the rest.
# How the values were obtained:
# Assay in all cases: NCI-60 one-dose screen, 48 h (100 = growth as untreated, 0 = no growth, -100 = all killed)
# Conditions in all cases: 10 µM unless noted
# NCI-H23 lung = test system: NCI-H23 lung
# NCI-H226 lung = test system: NCI-H226 lung
# NCI-H322M lung = test system: NCI-H322M lung
# HOP-62 NSCLC = test system: HOP-62 NSCLC
# NCI-H460 lung = test system: NCI-H460 lung
# HOP-92 NSCLC = test system: HOP-92 NSCLC
# NCI-H522 lung = test system: NCI-H522 lung
# A549/ATCC NSCLC = test system: A549/ATCC NSCLC
# 786-0 renal = test system: 786-0 renal
# COLO 205 colon = test system: COLO 205 colon
# DU-145 prostate = test system: DU-145 prostate
# K-562 leukemia = test system: K-562 leukemia
# MALME-3M melanoma = test system: MALME-3M melanoma
# MDA-MB-231 breast = test system: MDA-MB-231 breast
# RXF 393 renal = test system: RXF 393 renal
# SF-268 CNS = test system: SF-268 CNS
# SF-295 CNS = test system: SF-295 CNS
# SF-539 CNS = test system: SF-539 CNS
# UACC-257 melanoma = test system: UACC-257 melanoma
# M14 melanoma = test system: M14 melanoma
Compound,growth (NCI-H23 lung),growth (NCI-H226 lung),growth (NCI-H322M lung),growth (HOP-62 NSCLC),growth (NCI-H460 lung),growth (HOP-92 NSCLC),growth (NCI-H522 lung),growth (A549/ATCC NSCLC),growth (786-0 renal),growth (COLO 205 colon),growth (DU-145 prostate),growth (K-562 leukemia),growth (MALME-3M melanoma),growth (MDA-MB-231 breast),growth (RXF 393 renal),growth (SF-268 CNS),growth (SF-295 CNS),growth (SF-539 CNS),growth (UACC-257 melanoma),growth (M14 melanoma)
COc1cc2cc(C(=O)N3C[C@@H](CCl)c4c3cc(OC(=O)N(C)CCSSCCN3CCOCC3)c3ccccc43)[nH]c2c(OC)c1OC,-66.9% (active),-17.2% (active),1.49% (active),-49.4% (active),0.904% (active),-16.1% (active),-42.8% (active),-9.46% (active),-65% (active),-80.4% (active),-10.3% (active),2.13% (active),-83.7% (active),-20.2% (active),-86.6% (active),0.895% (active),-11.3% (active),-72% (active),-8.65% (active),-81.4% (active)
O=C(CCl)Nc1ccc(C(=O)/C=C/c2cc3ccccc3nc2Cl)cc1,-83.6% (active) and 34.9% (inactive),12.4% (inactive) and 14.5% (inactive),22.4% (inactive) and 45.1% (inactive),-8.06% (active) and 37.4% (inactive),-53.6% (active) and 19.5% (inactive),46.9% (inactive) and 65.3% (inactive),-62.9% (active) and 76.9% (inactive),72.4% (inactive) and 60.8% (inactive),-41.7% (active) and 23.9% (inactive),-64.4% (active) and 72.4% (inactive),-84.1% (active) and 46.7% (inactive),-59.7% (active) and 28.6% (inactive),-87.2% (active) and 48.9% (inactive),-91.6% (active) and 63.6% (inactive),-85.3% (active) and 36.2% (inactive),-15.5% (active) and 29.3% (inactive),-25.5% (active) and 42.3% (inactive),-99.1% (active) and 13.3% (inactive),24.4% (inactive) and 58.7% (inactive),-62.3% (active) and 42.9% (inactive)
C#CCN(C)CCCOc1ccc(N(CC)C(=O)c2cc(C(C)C)c(O)cc2O)cc1Cl,-5.94% (active),-13.8% (active),23.4% (inactive),26% (inactive),-52.4% (active),-44.6% (active),-14.9% (active),15.9% (inactive),21.6% (inactive),4.62% (active),1.4% (active),-26.6% (active),-51.5% (active),-45.3% (active),2.57% (active),28.2% (inactive),-2.79% (active),6.42% (active),-11.6% (active),-45.8% (active)
O=C1CCC(N2C(=O)c3cccc(NCCCCCC(=O)N4CCN(c5ccc6nc7c(nc6c5C(F)(F)F)C(=O)c5ncccc5C7=O)CC4)c3C2=O)C(=O)N1 (stereo not given),-49% (active),-51.3% (active),-73.8% (active),-74.2% (active),-48.3% (active),-40.2% (active),-62% (active),-64.3% (active),-56.5% (active),-75.9% (active),-88.3% (active),-0.95% (active),-99.3% (active),-46.2% (active),-72.1% (active),-29.5% (active),-84.1% (active),-95.4% (active),-98.3% (active),-87.2% (active)
O=CNc1ccc(-n2cnc3cc(-c4ccc(O)cc4)ccc32)cc1,86.5% (inactive),83.5% (inactive),91.1% (inactive),85.6% (inactive),87.4% (inactive),96.5% (inactive),82.1% (inactive),86.9% (inactive),101% (inactive),136% (inactive),86.7% (inactive),64.7% (inactive),65.9% (inactive),108% (inactive),86.5% (inactive),84.6% (inactive),103% (inactive),60.5% (inactive),98.8% (inactive),91.5% (inactive)
COc1cc(NC(=O)CSc2nnc(-c3ccc(-c4nc5ccc(Cl)cc5[nH]4)cc3)o2)cc(OC)c1OC,52.2% (inactive),57.3% (inactive),95.2% (inactive),65.9% (inactive),29% (inactive),91.5% (inactive),35% (inactive),70.5% (inactive),56.7% (inactive),74.2% (inactive),96% (inactive),29.5% (inactive),18.1% (inactive),60.2% (inactive),25.8% (inactive),52.9% (inactive),65% (inactive),24.1% (inactive),67.2% (inactive),33.5% (inactive)
FC(F)(F)c1cc2c(Cl)ncnc2n1CCN1CCOCC1,62.9% (inactive),91.4% (inactive),74.9% (inactive),91.5% (inactive),86% (inactive),107% (inactive),-80.3% (active),92.3% (inactive),99.3% (inactive),79.5% (inactive),73.6% (inactive),0.361% (active),88.1% (inactive),56.4% (inactive),100% (inactive),64.5% (inactive),86.7% (inactive),87% (inactive),75.5% (inactive),44.9% (inactive)
Nc1nn2c(-c3cc4ccccc4oc3=O)ccnc2c1N=Nc1ccccc1,12.5% (inactive),35.1% (inactive),65.4% (inactive),22.3% (inactive),44.4% (inactive),30.2% (inactive),25.3% (inactive),100% (inactive),41.4% (inactive),114% (inactive),90.6% (inactive),67.2% (inactive),81.9% (inactive),-34.8% (active),2.06% (active),61.8% (inactive),72.3% (inactive),-62.4% (active),109% (inactive),92.1% (inactive)
COc1ccc(CCC2NCCc3c(Br)c4c(c(OC)c32)OCO4)cc1 (stereo not given),-24.7% (active),25.5% (inactive),14.6% (inactive),18.1% (inactive),9.1% (active),15.6% (inactive),2.33% (active),24.2% (inactive),8.08% (active),-37.5% (active),33.8% (inactive),6.12% (active),23.4% (inactive),10.9% (inactive),-17.3% (active),20.3% (inactive),4.87% (active),-39.4% (active),37.5% (inactive),-30.7% (active)
COc1ccc2[nH]cc(-c3cc4nc(-c5cn(C)c6ncc(Br)cc56)cc(N)n4n3)c2c1,-76.7% (active),-31.6% (active),-47.5% (active),-50.2% (active),-51.3% (active),-79.2% (active),-64.9% (active),-69.8% (active),-95% (active),-75.5% (active),-70.7% (active),-27.4% (active),-87% (active),-83.8% (active),-77.2% (active),-44% (active),-77.4% (active),-95.4% (active),-82.3% (active),-85.2% (active)
O=C(N/N=C/c1c[nH]c2ccccc12)Nc1ccc(F)c(Cl)c1,28.8% (inactive),65.6% (inactive),85.8% (inactive),53.8% (inactive),23% (inactive),39.9% (inactive),-29.1% (active),39.4% (inactive),33.9% (inactive),33.7% (inactive),61.5% (inactive),15.4% (inactive),56.3% (inactive),61.3% (inactive),18.3% (inactive),39.7% (inactive),13.8% (inactive),27.3% (inactive),60.9% (inactive),33.7% (inactive)
O=C(c1ccc(Cl)cc1)C1[C@H](c2ccccc2Cl)[C@@H](c2ccccc2)NC12C(=O)Nc1ccccc12 (stereo not given in full),-50.2% (active),-67.5% (active),12.5% (inactive),-40.9% (active),-57.2% (active),-48% (active),-30.9% (active),3.68% (active),-58.4% (active),-87.8% (active),-12.8% (active),-36.6% (active),-34.8% (active),-64.8% (active),-80.8% (active),2.93% (active),-72.3% (active),-89.7% (active),1.79% (active),-75.7% (active)
Cc1ccc(N=Nc2c(N)nn3c(-c4cc5cc(Br)ccc5oc4=O)ccnc23)cc1,21.7% (inactive),-26.3% (active),83.6% (inactive),47.7% (inactive),34.9% (inactive),73.6% (inactive),11.7% (inactive),113% (inactive),56.8% (inactive),100% (inactive),52.8% (inactive),64.4% (inactive),82% (inactive),-11.1% (active),-3.16% (active),16% (inactive),49% (inactive),-46.5% (active),121% (inactive),65.1% (inactive)
CC1=C(C)C(=O)C(NCCN2CCOCC2)=C(Br)C1=O,-0.608% (active),67.1% (inactive),91.5% (inactive),87.2% (inactive),98% (inactive),38.7% (inactive),-18.4% (active),87.6% (inactive),100% (inactive),130% (inactive),-76.9% (active),0.994% (active),-69% (active),-6.27% (active),122% (inactive),63.7% (inactive),103% (inactive),32.1% (inactive),-13.3% (active),37.3% (inactive)
CC1=C(C(=O)OCc2ccccc2)C(c2cccc3ccccc23)n2c(nc3ccccc32)N1 (stereo not given),46.4% (inactive),19.4% (inactive),36.6% (inactive),38.3% (inactive),9.99% (active),64.6% (inactive),-42.2% (active),33.9% (inactive),30.3% (inactive),13.9% (inactive),28.9% (inactive),11.7% (inactive),16.8% (inactive),37.9% (inactive),0.534% (active),44.9% (inactive),10.5% (inactive),11.8% (inactive),40.7% (inactive),23.9% (inactive)
